Common to all, as to test: DAPPL (digital affinity profiling via proximity ligation, sequencing); 10 mM Tris-HCl pH 7.5, 50 mM NaCl, 1 mM DTT, 4% glycerol, room temperature, 30 min; GST-TFs on glutathione beads, 16-mer random dsDNA library, 0.1% formaldehyde crosslink after washing; high values mean tight binding
The target of one assay is T1, FLI1 (Homo sapiens, UniProt Q01543 1-452).
T1 sequence: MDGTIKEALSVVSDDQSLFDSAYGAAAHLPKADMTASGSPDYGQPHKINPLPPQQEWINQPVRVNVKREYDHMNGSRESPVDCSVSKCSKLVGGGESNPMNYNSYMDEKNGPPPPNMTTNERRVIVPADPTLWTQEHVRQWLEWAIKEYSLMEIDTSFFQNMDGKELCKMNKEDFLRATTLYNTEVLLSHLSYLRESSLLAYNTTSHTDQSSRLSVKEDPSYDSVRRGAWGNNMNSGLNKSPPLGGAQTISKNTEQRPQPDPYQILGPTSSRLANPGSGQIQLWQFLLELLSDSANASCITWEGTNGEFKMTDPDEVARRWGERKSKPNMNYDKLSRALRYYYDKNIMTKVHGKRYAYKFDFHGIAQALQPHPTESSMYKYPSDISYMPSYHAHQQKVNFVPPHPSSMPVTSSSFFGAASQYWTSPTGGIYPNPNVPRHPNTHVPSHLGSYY
The following applies: protein: recombinant; tags: N-terminal GST; dsDNA, one strand shown. The procedure, abridged: (§1)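 Binding signal is given per hexamer as its read frequency for a factor divided by its frequency in the tag-only sample. GST-fused human transcription factors were expressed in yeast, captured on glutathione beads, barcoded with DNA and pooled with that sample, then incubated with 200 nmole of a 16-mer random double-stranded DNA library in Tris/NaCl/DTT/glycerol buffer for 30 min at room temperature. The pools were then washed, crosslinked, proximity-ligated, amplified by PCR and sequenced on an Illumina NextSeq500.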

Another assay deals with T2, ELK1 (Homo sapiens, UniProt P19419 1-428).
T2 sequence: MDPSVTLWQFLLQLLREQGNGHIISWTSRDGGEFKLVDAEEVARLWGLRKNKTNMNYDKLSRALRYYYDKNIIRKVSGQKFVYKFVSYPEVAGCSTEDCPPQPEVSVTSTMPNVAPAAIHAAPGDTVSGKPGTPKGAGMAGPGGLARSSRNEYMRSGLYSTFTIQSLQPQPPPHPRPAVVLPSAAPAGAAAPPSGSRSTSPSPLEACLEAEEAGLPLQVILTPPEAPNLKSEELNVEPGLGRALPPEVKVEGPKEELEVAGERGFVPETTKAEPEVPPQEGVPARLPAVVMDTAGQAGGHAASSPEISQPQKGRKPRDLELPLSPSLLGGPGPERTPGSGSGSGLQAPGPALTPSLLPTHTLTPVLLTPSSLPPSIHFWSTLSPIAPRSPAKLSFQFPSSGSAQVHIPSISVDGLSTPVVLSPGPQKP
The following applies: protein: recombinant; tags: N-terminal GST; dsDNA, one strand shown. A digest of the protocol:
as §1

A further assay deals with T3, GABPA (Homo sapiens, UniProt Q06546 1-454).
T3 sequence: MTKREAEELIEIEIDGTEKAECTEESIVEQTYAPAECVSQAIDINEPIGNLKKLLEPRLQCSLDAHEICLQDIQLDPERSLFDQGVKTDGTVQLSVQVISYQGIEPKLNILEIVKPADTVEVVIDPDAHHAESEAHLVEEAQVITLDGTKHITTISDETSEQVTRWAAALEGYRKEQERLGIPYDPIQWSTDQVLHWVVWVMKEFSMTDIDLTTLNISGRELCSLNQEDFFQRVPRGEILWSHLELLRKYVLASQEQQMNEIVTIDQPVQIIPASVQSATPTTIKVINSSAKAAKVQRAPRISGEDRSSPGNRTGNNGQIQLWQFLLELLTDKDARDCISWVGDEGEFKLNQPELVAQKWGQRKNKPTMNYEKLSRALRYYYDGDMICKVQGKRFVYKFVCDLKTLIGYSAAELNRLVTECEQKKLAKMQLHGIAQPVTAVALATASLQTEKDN
The following applies: protein: recombinant; tags: N-terminal GST; dsDNA, one strand shown. A digest of the protocol: as §1

A further assay deals with T4, ERG (Homo sapiens, UniProt P11308 1-479).
T4 sequence: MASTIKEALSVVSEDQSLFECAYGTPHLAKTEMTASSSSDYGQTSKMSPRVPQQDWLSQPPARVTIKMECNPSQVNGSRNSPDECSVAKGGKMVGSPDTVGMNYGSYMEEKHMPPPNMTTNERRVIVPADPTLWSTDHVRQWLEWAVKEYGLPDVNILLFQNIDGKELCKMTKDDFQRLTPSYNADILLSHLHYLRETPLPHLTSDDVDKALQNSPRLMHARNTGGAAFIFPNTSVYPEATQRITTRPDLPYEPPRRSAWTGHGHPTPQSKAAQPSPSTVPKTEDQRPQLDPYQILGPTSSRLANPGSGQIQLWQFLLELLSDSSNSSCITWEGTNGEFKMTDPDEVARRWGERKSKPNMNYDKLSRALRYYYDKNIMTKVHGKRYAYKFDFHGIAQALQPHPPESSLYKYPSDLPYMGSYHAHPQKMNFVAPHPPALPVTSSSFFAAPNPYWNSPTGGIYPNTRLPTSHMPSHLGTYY
The note with it: protein: recombinant; tags: N-terminal GST; dsDNA, one strand shown. The procedure, abridged: as §1

For a further assay, the target named is ELF1 (Homo sapiens, UniProt P32519 1-619). The following applies: protein: recombinant; tags: N-terminal GST; dsDNA, one strand shown. The procedure, abridged:
as §1

A further assay concerns the target T5, EHF (Homo sapiens, UniProt Q9NZC4 1-300).
T5 sequence: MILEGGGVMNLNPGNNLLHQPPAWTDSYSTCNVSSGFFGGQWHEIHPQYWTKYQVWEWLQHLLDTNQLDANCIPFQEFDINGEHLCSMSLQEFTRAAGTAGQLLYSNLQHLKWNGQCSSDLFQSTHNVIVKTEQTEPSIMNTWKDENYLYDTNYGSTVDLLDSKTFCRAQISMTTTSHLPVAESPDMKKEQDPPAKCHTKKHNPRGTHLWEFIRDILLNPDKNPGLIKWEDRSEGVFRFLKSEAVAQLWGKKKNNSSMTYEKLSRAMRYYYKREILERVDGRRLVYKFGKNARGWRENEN
The following applies: protein: recombinant; tags: N-terminal GST; dsDNA, one strand shown. A digest of the protocol:
as §1

The target in the next assay is SPI1 (Homo sapiens, UniProt P17947 1-270). The note with it: protein: recombinant; tags: N-terminal GST; dsDNA, one strand shown. The procedure, abridged: as §1
For another assay, the target named is SPIB (Homo sapiens, UniProt Q01892 1-262). The following applies: protein: recombinant; tags: N-terminal GST; dsDNA, one strand shown. The procedure, abridged: as §1
Another assay deals with T6, FEV (Homo sapiens, UniProt Q99581 1-238).
T6 sequence: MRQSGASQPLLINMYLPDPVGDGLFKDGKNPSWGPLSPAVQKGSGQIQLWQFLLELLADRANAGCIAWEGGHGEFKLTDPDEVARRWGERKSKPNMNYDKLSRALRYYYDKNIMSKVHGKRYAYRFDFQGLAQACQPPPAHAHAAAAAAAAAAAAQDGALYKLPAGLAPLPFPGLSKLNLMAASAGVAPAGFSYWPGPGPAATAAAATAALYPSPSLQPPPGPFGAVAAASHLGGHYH
The following applies: protein: recombinant; tags: N-terminal GST; dsDNA, one strand shown. A digest of the protocol:
as §1

In a further assay the target is ETV5 (Homo sapiens, UniProt P41161 1-510). The following applies: protein: recombinant; tags: N-terminal GST; dsDNA, one strand shown. The procedure, abridged: as §1
A further assay concerns the target HSF1 (Homo sapiens, UniProt Q00613 1-529). The note with it: protein: recombinant; tags: N-terminal GST; chain copies: 3; dsDNA, one strand shown. The procedure, abridged: as §1
For another assay, the target named is ELF4 (Homo sapiens, UniProt Q99607 1-663). The following applies: protein: recombinant; tags: N-terminal GST; dsDNA, one strand shown. The procedure, abridged: as §1
The target in the next assay is T7, ELK4 (Homo sapiens, UniProt P28324-2 1-405).
T7 sequence: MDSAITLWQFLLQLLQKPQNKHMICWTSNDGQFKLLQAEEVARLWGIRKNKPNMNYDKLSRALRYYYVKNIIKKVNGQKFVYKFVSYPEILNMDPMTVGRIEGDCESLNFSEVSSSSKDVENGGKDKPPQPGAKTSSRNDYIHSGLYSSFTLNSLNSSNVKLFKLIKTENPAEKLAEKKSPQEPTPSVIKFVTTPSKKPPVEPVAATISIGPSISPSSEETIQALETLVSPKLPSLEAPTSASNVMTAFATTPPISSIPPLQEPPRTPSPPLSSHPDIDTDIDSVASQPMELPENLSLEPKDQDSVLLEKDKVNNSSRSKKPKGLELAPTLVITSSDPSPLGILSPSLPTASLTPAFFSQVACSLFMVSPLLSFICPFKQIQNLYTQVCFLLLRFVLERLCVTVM
The following applies: protein: recombinant; tags: N-terminal GST; dsDNA, one strand shown. A digest of the protocol:
as §1

The target of the next assay is T8, ETV2 (Homo sapiens, UniProt O00321 1-342).
T8 sequence: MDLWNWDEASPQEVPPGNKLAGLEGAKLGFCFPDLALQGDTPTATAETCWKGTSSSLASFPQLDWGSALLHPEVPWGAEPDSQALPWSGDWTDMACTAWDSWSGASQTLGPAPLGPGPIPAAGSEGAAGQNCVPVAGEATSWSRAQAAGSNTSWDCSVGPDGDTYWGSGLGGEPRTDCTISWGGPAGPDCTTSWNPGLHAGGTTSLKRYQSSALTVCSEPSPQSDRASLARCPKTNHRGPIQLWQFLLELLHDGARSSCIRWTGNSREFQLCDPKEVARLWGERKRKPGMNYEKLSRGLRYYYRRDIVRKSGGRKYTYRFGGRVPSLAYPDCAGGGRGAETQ
The following applies: protein: recombinant; tags: N-terminal GST; dsDNA, one strand shown. A digest of the protocol: as §1

For the next assay, the target named is T9, ELF3 (Homo sapiens, UniProt P78545 1-371).
T9 sequence: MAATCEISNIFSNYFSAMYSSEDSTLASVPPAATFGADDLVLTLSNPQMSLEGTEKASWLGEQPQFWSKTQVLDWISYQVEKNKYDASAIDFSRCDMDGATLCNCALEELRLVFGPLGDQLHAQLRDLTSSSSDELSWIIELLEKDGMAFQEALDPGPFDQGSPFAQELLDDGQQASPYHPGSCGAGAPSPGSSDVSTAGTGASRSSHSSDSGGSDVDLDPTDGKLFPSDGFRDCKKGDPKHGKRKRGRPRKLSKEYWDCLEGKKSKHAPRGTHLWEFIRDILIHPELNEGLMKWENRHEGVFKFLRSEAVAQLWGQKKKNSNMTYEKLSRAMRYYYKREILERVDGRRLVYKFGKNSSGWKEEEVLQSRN
The note with it: protein: recombinant; tags: N-terminal GST; dsDNA, one strand shown. The procedure, abridged: as §1

For another assay, the target named is ETV1 (Homo sapiens, UniProt P50549 1-477). The note with it: protein: recombinant; tags: N-terminal GST; dsDNA, one strand shown. The procedure, abridged: as §1
Sequence of ETV1 (P50549 whole entry): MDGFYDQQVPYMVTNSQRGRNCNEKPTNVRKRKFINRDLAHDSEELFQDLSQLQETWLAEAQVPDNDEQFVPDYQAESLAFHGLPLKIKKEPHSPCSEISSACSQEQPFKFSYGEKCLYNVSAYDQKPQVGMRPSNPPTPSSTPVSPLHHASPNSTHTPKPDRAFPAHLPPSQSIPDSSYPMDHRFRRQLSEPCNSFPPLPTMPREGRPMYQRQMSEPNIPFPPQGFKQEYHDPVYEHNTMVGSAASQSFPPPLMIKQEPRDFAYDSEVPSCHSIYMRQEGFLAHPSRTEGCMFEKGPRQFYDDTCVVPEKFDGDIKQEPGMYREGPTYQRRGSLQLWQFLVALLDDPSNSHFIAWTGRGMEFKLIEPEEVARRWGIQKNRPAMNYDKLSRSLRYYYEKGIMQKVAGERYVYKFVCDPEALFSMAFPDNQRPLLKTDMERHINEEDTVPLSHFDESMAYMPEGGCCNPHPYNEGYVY

Sequence of SPIB (Q01892 whole entry): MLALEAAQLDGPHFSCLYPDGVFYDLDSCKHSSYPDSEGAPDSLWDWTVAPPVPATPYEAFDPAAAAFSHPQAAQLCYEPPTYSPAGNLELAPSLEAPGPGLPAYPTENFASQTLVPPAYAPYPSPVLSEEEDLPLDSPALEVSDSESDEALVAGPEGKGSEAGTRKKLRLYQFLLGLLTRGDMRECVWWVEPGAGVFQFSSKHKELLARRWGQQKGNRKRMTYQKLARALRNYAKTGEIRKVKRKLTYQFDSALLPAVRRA
Sequence of ELF4 (Q99607 whole entry): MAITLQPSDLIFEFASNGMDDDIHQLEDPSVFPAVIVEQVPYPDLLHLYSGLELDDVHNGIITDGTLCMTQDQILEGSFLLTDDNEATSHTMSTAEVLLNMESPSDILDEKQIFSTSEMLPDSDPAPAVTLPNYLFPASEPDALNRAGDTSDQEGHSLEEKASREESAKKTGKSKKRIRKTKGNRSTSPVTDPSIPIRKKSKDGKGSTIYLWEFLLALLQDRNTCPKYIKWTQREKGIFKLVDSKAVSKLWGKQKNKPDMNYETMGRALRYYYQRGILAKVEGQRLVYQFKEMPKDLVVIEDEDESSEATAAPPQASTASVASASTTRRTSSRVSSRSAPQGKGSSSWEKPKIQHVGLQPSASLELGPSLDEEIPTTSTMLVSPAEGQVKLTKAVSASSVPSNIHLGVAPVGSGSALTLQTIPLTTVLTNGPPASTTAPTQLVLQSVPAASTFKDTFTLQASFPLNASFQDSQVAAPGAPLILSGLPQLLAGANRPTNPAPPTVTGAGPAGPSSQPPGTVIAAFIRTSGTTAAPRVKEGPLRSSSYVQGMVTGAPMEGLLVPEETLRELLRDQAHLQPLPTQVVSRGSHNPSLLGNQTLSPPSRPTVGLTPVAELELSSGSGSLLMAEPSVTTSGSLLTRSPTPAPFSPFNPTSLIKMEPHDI
Sequence of HSF1 (Q00613 whole entry): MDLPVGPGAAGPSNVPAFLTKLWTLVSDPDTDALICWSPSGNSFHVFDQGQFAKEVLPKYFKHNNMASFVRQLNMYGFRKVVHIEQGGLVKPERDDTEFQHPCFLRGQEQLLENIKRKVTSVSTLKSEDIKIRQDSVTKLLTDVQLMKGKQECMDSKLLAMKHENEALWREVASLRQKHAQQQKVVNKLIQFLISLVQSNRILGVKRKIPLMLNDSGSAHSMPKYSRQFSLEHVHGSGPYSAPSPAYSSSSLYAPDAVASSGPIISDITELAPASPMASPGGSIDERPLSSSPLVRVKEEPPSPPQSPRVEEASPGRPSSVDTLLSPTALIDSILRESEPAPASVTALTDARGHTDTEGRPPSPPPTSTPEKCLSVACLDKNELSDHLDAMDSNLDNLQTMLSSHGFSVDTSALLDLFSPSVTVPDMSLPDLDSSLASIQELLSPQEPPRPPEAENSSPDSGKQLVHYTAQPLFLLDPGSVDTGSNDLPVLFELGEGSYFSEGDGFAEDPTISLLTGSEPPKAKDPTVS
Sequence of ETV5 (P41161 whole entry): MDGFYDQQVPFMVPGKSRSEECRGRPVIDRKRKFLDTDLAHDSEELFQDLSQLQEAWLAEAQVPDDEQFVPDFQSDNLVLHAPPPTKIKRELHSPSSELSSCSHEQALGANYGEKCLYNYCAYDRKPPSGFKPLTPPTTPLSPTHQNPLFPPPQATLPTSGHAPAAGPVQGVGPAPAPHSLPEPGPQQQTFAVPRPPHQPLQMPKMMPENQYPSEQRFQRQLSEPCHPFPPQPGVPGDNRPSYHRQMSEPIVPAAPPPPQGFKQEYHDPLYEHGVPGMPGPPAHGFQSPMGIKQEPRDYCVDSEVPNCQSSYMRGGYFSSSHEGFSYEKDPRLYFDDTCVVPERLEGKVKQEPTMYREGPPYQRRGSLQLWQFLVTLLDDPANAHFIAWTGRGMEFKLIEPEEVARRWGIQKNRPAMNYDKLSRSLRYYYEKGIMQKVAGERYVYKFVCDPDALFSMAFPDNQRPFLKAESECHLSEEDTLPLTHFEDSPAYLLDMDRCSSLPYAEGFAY
Sequence of ELF1 (P32519 whole entry): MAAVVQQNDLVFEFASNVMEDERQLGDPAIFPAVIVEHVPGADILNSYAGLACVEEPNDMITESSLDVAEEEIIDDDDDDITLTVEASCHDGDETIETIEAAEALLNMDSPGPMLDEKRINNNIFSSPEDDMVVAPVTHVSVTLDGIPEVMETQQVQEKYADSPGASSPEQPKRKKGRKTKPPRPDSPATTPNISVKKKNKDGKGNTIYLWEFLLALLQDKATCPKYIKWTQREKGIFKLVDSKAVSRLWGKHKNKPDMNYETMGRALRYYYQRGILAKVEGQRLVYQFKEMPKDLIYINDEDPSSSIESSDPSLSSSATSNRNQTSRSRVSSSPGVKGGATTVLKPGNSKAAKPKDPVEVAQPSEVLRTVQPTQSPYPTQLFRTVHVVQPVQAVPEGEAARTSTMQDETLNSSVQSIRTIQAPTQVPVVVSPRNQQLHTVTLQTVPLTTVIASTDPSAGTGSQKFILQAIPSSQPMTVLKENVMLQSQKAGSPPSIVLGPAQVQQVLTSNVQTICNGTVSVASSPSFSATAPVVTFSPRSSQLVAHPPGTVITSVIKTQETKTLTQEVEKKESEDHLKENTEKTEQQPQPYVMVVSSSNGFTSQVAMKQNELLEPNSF

With TGACGA, the binding signal was 1.06 fold enrichment (6-mer frequency, TF over GST control) in the assay with FLI1; 1.12 fold enrichment (6-mer frequency, TF over GST control) with ELK1; 1.21 fold enrichment (6-mer frequency, TF over GST control) in the assay with GABPA; 1.07 fold enrichment (6-mer frequency, TF over GST control) with ERG; 1.14 fold enrichment (6-mer frequency, TF over GST control) with ELF1; 1.04 fold enrichment (6-mer frequency, TF over GST control) in the assay with EHF. Besides, the binding signal in the assay with SPI1 was 1.03 fold enrichment (6-mer frequency, TF over GST control); in the assay with SPIB it was 1.17 fold enrichment (6-mer frequency, TF over GST control); with FEV, 1.05 fold enrichment (6-mer frequency, TF over GST control); in the assay with ETV5, 1.13 fold enrichment (6-mer frequency, TF over GST control); in the assay with HSF1, 1.01 fold enrichment (6-mer frequency, TF over GST control); with ELF4, 1.11 fold enrichment (6-mer frequency, TF over GST control). Also, the binding signal in the assay with ELK4 was 1.18 fold enrichment (6-mer frequency, TF over GST control); in the assay with ETV2 it was 1.15 fold enrichment (6-mer frequency, TF over GST control); in the assay with ELF3, 1.08 fold enrichment (6-mer frequency, TF over GST control); with ETV1, 1.04 fold enrichment (6-mer frequency, TF over GST control).

The record behind these values is paper PMC7862700, “An all-to-all approach to the identification of sequence-specific readers for epigenetic DNA modifications on cytosine”.
